This is an account of results in ChEMBL document CHEMBL4513216, “Probing the Open Global Health Chemical Diversity Library for Multistage-Active Starting Points for Next-Generation Antimalarials” (ACS Infect Dis, 2020).

Screen size: about 68,000 compounds; about 2,700 (4%) showed an effect of 50% or more. This excerpt belongs to a sample that is enriched for strong results.

The subject of this test is Plasmodium berghei. Nature of the test: Screen against P. berghei liver stage (PbLuc), transformed with Luciferase, at 2uM. The class given is functional, HepG2. As to conditions: tested at 2 uM.
Turning to `COc1cccn(CC(=O)N(C)CCCOc2c(C)cccc2C)c1=O`, the INHIBITION is listed as -30.49%.
The same measure for `CC(C)Nc1cc(N2CCC(n3cc(C4CC4)nn3)CC2)ncn1`: -46.8%; for `O=C(Nc1ccccc1)N1CCn2nnc(COc3cccnc3)c2C1`: 11.72%.
The same measure for `O=C(c1ccccc1OCC1CC1)N1CCCC1Cn1cccn1` (centres undefined): -12.5%; for `CS(=O)(=O)N1CCC(NC(=O)COc2ccc(Cl)c(Cl)c2)CC1`: -34.45%; for `Cc1csc(C(Cc2ccsc2)NC(=O)CN(C)Cc2cccnc2)n1` (centres undefined): 55.29%.
Regarding `COC(=O)CCNC(=O)c1ccc(NC(=O)N(C)CC(C)(C)C)cc1`, the INHIBITION is 6.85%.
Regarding `CCCC(=O)N1CCC(c2ncc3c(n2)CCNC3)CC1`, the INHIBITION was found to be 5.15%.
As for `O=C(NCc1cc[nH]n1)N1CCCC(N2CCCC2)C1` (centres undefined), the INHIBITION is 51.94%.
As for `O=C(NCCNc1ccccn1)Nc1cc(C(F)(F)F)c[nH]c1=O`, the INHIBITION is reported as -20.82%.
For `CN(CCCOc1ccccc1Cl)C(=O)CN1CCCCCC1=O` the value was 50.42%; for `CCc1ncc(CN2C[C@@H]3CC[C@H]2CN(C(=O)C2CCC2)C3)cn1`, 12.3%; for `Cc1cc(CN2CCC(N(C)Cc3noc(C4CC4)n3)C2)no1` (centres undefined), -17.31%.
Turning to `CN(C)C(=O)NCC(=O)N1CCCC2(CCC(=O)N(CC3CC3)C2)C1` (centres undefined), the INHIBITION came out at 40.61%.
For `CCc1ccc(S(=O)(=O)N2CCCC3(CCCN3S(C)(=O)=O)C2)cc1` (centres undefined) the value was 28.41%; for `O=C(CC1CC1)N1CCC2(CC1)CN(c1ncccn1)CCO2`, -26.24%.
As for `COCC(=O)NC1CC2(CCN(Cc3ccco3)CC2)c2ccccc21` (centres undefined), the INHIBITION is on record as -40.39%.
`O=C(c1ccncc1F)N1CCc2ncnc(C3CC3)c2CC1`: the INHIBITION is recorded as 21.67%.
With `O=C(Nc1cccnc1)C1Cc2nc(-c3ccsc3)sc2N1CC1CC1` (centres undefined), the INHIBITION is given as 18.2%.
The same measure for `O=C(C1CCCCC1)N1CCC2(COc3ncccc3S(=O)(=O)N2)C1` (centres undefined): -15.49%; for `O=C(CS(=O)(=O)C1CCCC1)NC1CCCc2cc(OC(F)F)ccc21` (centres undefined): 14.88%.
For `Cc1ccc(CN2CCc3[nH]nc(C(=O)N4CCNC(=O)C4)c3C2)s1` the value was 57.85%; for `CO[C@@H]1CCN(C(=O)Cc2ccc(F)cc2)[C@@H]1Cc1cccnc1`, -16.75%.
The same measure for `O=C(O)c1c(-c2ccncc2)ncc2c1CCN(C1CCOC1)C2` (centres undefined): -80.9%; for `CCCS(=O)(=O)N1CCC(Nc2c(F)cc(C#N)cc2F)CC1`: 10.85%; for `Cc1nc(-c2ccc(S(=O)(=O)N3CCC4(CC3)OCCO4)cc2)co1`: 13.93%.
Consider `O=C(CCc1ccsc1)N1CCC(n2cc(CO)nn2)CC1`, for which the INHIBITION came out at -25.13%.
The same measure for `Cc1ccc(C(=O)N2CCc3ccc(=O)n(CCN(C)C)c3CC2)o1`: 5.77%; for `OC(COCc1ccco1)CSc1nnc2ccccn12` (centres undefined): 76.82%.
As for `O=c1oc(-c2cccs2)nn1CC(O)c1ccc(F)cc1` (centres undefined), the INHIBITION is on record as 29.61%.
For `COCc1cccc(S(=O)(=O)Nc2ncc(C)s2)c1` the value was -2.19%.
The same measure for `Cc1ccc(NC(=O)C2CSCN2C(=O)c2cnccn2)cc1C` (centres undefined): 54.2%; for `Cc1nn(-c2ccccc2)c(C)c1CN1CCNCC1`: 1.79%; for `CNc1nc(C2CCCN(C(=O)C(C)(C)OC)C2)nc2c1CN(C)CC2` (centres undefined): -11.02%.
Turning to `COCC[C@]1(O)CCN(Cc2nc(C)cs2)C[C@H]1C`, the INHIBITION amounted to -9.15%.
Take `Cc1[nH]ncc1C(=O)N(CC(C)C)CC(O)c1ccc(F)cc1` (centres undefined): the INHIBITION is 25.65%.
The same measure for `CCS(=O)(=O)c1ncc(CN(C)C)n1Cc1ccccc1`: -2.93%; for `O=C(CCO)N[C@H]1CN(CC2CCC2)C[C@@H]1c1ccccc1`: 75.86%.
For the molecule `CCCc1n[nH]c(C2CN(CCCS(C)(=O)=O)CCO2)n1` (centres undefined), the INHIBITION was found to be 2.1%.
On to `Cc1ncsc1C(=O)NC1CCN(c2ncccc2C#N)CC1`, for which the INHIBITION is -4.58%.
Take `COc1ccc(OC)c2c(C)cc(N(C)Cc3cc(C)on3)nc12`: the INHIBITION worked out at 38.87%.
Turning to `Cc1cc(N2CCCCC2)c(C#N)c(C)n1`, the INHIBITION was found to be 54.44%.
For `COc1cccc([C@H]2CN(C(=O)c3ccccc3)[C@@H]3CCCN[C@H]23)c1` the value was 34.48%; for `CCC1c2ccsc2CCN1Cc1cc2c(cc1OC)OCCO2` (centres undefined), 10.03%.
Turning to `CCC(CO)N(Cc1ccco1)C(=O)c1ccccc1NC` (centres undefined), the INHIBITION is 4.57%.
For `CNc1cncc(C2CCN(C(=O)c3cnco3)CC2)n1` the value was 56.93%.
As for `Cc1nnn2c1COC(CNC(=O)c1cccn1C)C2` (centres undefined), the INHIBITION turned out to be 42.4%.
For the molecule `Cc1ccc(CNCC2CNc3cc(C)nn3C2)cn1` (centres undefined), the INHIBITION was 4.19%.
For `CCC(C(=O)NCc1csc(N2CCOCC2)n1)n1cccn1` (centres undefined) the value was 17.78%; for `O=C(C1CC(=O)N(c2ccccc2Br)C1)N1CCCCCC1` (centres undefined), 57.51%.
For `CCOc1ccc(C(=O)N2CCCC2c2cnn(C)c2)cn1` (centres undefined), the INHIBITION is listed as -1.02%.
Consider `O=S(=O)(c1ccccc1F)N1CCC(Oc2cccnn2)CC1`, for which the INHIBITION stood at 51.31%.
Take `COc1ccccc1N1CCN(C(=O)COc2c(C)occc2=O)CC1`: the INHIBITION is listed as -24.81%.
The same measure for `Cc1csc2ncc(-c3ccnc(N4CCN(C)CC4)n3)c(=O)n12`: -23.11%; for `O=C(O)c1sccc1Oc1ccc(NC(=O)C2CC2)cc1`: 19.62%; for `CN(C)C(=O)CN1C[C@H]2CC[C@@H](C1)N(Cc1cccc(Cl)c1Cl)C2`: -14.32%.
The same measure for `CCc1nc(C2CCCN(C(=O)c3cccc(C(N)=O)c3)C2)no1` (centres undefined): -12.41%; for `CC(C)CC(O)C1CCN(C(=O)c2ccc(C(F)(F)F)nc2O)CC1` (centres undefined): 72.05%.
The same measure for `CC(C)CN1CCCC1c1cc[nH]n1` (centres undefined): 17.29%.
For the molecule `Cc1cc(-c2cnc(N3CCCC(C)C3)nc2-c2cccnc2C)on1` (centres undefined), the INHIBITION was -39.75%.
For `COC(=O)C1CN(CC(=O)Nc2ccccc2Cl)c2ccccc21` (centres undefined) the value was 57.34%; for `CCCn1nc(C2CCNCC2)n(Cc2ccccc2)c1=O`, 26.92%; for `O=C(c1cccnc1)N1CCC2(CC1)CCN(c1ccsc1)C2=O`, -8.05%.
With `O=C1CCCN1Cc1nnc(SCc2ccc3c(c2)CCC3)o1`, the INHIBITION turned out to be 52.31%.
For `O=C1CC(c2ccccc2F)c2c(n3ccsc3nc2=O)N1` (centres undefined) the value was 25.47%; for `Cc1cc(C(=O)NCCN2CCCCCC2)nn1C(C)(C)C`, -5.98%; for `O=C(c1ccon1)N1CCN(c2ccncc2Cl)CC1`, 39.5%.
For `Cc1cc(C)cc(CNCCS(=O)(=O)N2CCOCC2)c1` the value was -6.33%; for `Cc1cncc(C2CCCN(C(=O)c3ccc(C)[nH]c3=O)C2)n1` (centres undefined), 17.71%; for `COC(=O)c1ccc(N(C)C2CCC2)nn1`, 24.36%.
For `CN1CCc2c(C#N)c(NCCc3ccccc3)n3cnnc3c2C1` the value was -30.35%.
For `CC1CCN(CCNCc2cc(-c3ccccc3)cn3nnnc23)CC1`, the INHIBITION stood at 26.56%.
The same measure for `c1cnnc(N2CCCC2CNCc2nc(-c3cccs3)no2)c1` (centres undefined): -8.75%; for `CN(Cc1nc(-c2ccco2)no1)C1CCCN(c2cccnn2)C1` (centres undefined): 22.1%.
As to `COc1ccccc1OC1CCN(C(=O)CCCn2ccnc2)CC1`, the INHIBITION was 29.9%.
As to `Cc1ncnc2c1CCN(Cc1cccs1)CC2`, the INHIBITION is reported as -8.24%.
With `Cc1cc(CN2CCCC(CNC(=O)Cn3cccn3)C2)oc1C` (centres undefined), the INHIBITION is 2.9%.
For `COCCc1noc(CN2CCCCC2Cn2cc(C)cn2)n1` (centres undefined) the value was 3.3%; for `CC1COCCN1Cc1nc(-c2ccc(Br)s2)no1` (centres undefined), 17.31%; for `Cc1nc(N2CCCC2)nc2c1CCN(C(=O)NC(C)C)CC2`, -4.2%.
The same measure for `CN(Cc1cncnc1)[C@@H]1CN(Cc2ccco2)C[C@@H]2CCCO[C@@H]21`: -37.2%; for `Cc1cc(C)c2nc(CN3CCC(CN)CC3)cc(O)c2c1`: 51.19%.
Consider `CN1CC2(CCCN(Cc3nnc(-c4ccccc4)o3)CC2)OC1=O` (centres undefined), for which the INHIBITION is -16.62%.
`O=C(c1ccnc(-n2ccnc2)c1)N1CCCC(n2cccn2)C1` (centres undefined): the INHIBITION worked out at -58.05%.
Regarding `Cc1cc(C(=O)NCC2CCS(=O)(=O)C2)ccc1NC(=O)c1ccco1` (centres undefined), the INHIBITION amounted to -34.12%.
The same measure for `CN1C[C@@H](F)[C@@H](OCc2nc3ccccc3[nH]2)C1`: 40.83%; for `CC(C)c1nccn1C1CCCN(C(=O)c2ccc3c(c2)COC3)C1` (centres undefined): 54.28%.
The same measure for `CN1C[C@H]2CC[C@@H](C1)N(Cc1ccccc1OCCN1CCOCC1)C2`: 32.1%; for `CSc1ccc(-c2noc(CN(Cc3ccccc3)C(C)C)n2)cc1`: 28.97%; for `Cc1cccc(C(C(=O)NCCCc2nnc3ccccn23)N(C)C)c1` (centres undefined): -0.59%.
On to `CCC(NC(=O)C1CCN(S(C)(=O)=O)CC1)c1ccc(OC)cc1` (centres undefined), for which the INHIBITION was 19.7%.
Turning to `Cc1ccnc(NC(=O)c2ccc(C)o2)c1`, the INHIBITION is recorded as -4.26%.
Take `Cn1c(C(F)(F)F)nn(CCNC(=O)CSCc2ccccc2)c1=O`: the INHIBITION is on record as -30.06%.
For `Cc1nc2sccn2c1C(=O)N1CCc2c(nc(N(C)C)[nH]c2=O)C1` the value was 68.02%; for `Cc1noc(C)c1C(=O)N1CCCC1(C)C(=O)NC1CCCC1` (centres undefined), 11.32%; for `CS(=O)(=O)c1snnc1C1CCN(Cc2ccc3nccnc3c2)CC1`, 28.67%.
As to `CC(C)c1nnc2n1CCN(C(=O)c1ccc3cc[nH]c3c1)C2`, the INHIBITION was 45.92%.
Regarding `COc1ccc(CC(=O)N2CCCC(c3nncn3C)C2)cc1` (centres undefined), the INHIBITION is recorded as 14.26%.
For `CN(C)C(=O)C1OC2(CCN(C(=O)c3ccoc3)CC2)c2ccccc21` (centres undefined) the value was 25.43%.
With `CCCc1cc(NCCN2CCNC2=O)n2nccc2n1`, the INHIBITION is reported as 68.39%.
Consider `Cc1ccc(C2COCCN2C(=O)c2ccc(F)c(F)c2)o1` (centres undefined), for which the INHIBITION is recorded as 70.24%.
Turning to `CC(=O)N1C[C@@H](c2ccsc2)[C@@H]2CN(Cc3ccccc3Cl)CC[C@@H]21`, the INHIBITION is recorded as -27.6%.
The same measure for `F[C@@H]1CN(Cc2cccnc2)C[C@@H]1OCc1nc2ccccc2[nH]1`: 20.41%; for `CCn1cc(CN2CCN(CC(O)c3cc(C)ccc3C)CC2)c(C)n1` (centres undefined): -2.2%.
